Data reported in the supplement of paper PMC13380429.

test system: Vero E6 infected with SARS-CoV-2; assay: morphology score (similarity to uninfected cells); higher = more like uninfected cells; conditions: 24 h

Row | SMILES | morphology score
1 | O=C1CC[C@@]2(O)[C@H]3Cc4ccc(O)c5c4[C@@]2(CCN3CC2CC2)[C@H]1O5 (10 µM) | -0.0472
2 | CC(C)(C(=O)O)c1ccc(C(O)CCCN2CCC(C(O)(c3ccccc3)c3ccccc3)CC2)cc1 (centres undefined) [fexofenadine] (10 µM) | -0.361
3 | Cc1ccc(-n2sc(=O)n(Cc3ccc(F)cc3)c2=O)cc1 (10 µM) | 0.218
4 | O=C(O)c1ccc(CN2CCC(CN[C@@H]3C[C@H]3c3ccccc3)CC2)cc1 (10 µM) | 0.106
5 | Cc1onc(-c2ccccc2Cl)c1C(=O)N[C@@H]1C(=O)N2[C@@H]1SC(C)(C)[C@@H]2C(=O)O [cloxacillin] (10 µM) | 0.00481
6 | CC[C@H]1[C@@H](O)[C@@H]2[C@H](CC[C@]3(C)[C@@H]([C@H](C)CCC(=O)O)CC[C@@H]23)[C@@]2(C)CC[C@@H](O)C[C@@H]12 [obeticholic-acid] (10 µM) | 0.174
7 | O=C1NCCNC1c1cccs1 (centres undefined) [tenilsetam] (10 µM) | 0.095
8 | C=C1C(=O)[C@]23[C@H](O)[C@H]1CC[C@H]2[C@@]12CO[C@]3(O)[C@@H](O)[C@@H]1C(C)(C)CC[C@@H]2O [Oridonin (Isodonol)] (0.833333 µM) | 0.108
9 | NCCCNCCSP(=O)(O)O [amifostine] (10 µM) | 0.164

test system: Vero E6 infected with SARS-CoV-2; assay: SARS-CoV-2 infection rate relative to infected DMSO; higher = more infection, active = 60 or less; conditions: 24 h

Row | SMILES | SARS-CoV-2 infection rate
10 | C[C@H]1C[C@H]2[C@@H]3CCC4=CC(=O)C=C[C@]4(C)[C@@]3(Cl)[C@@H](O)C[C@]2(C)[C@@]1(O)C(=O)CO [beclomethasone] (10 µM) | 89.5% (inactive)
11 | C[N@+]1(CC2CC2)CC[C@]23c4c5ccc(O)c4O[C@H]2C(=O)CC[C@@]3(O)[C@H]1C5 [methylnaltrexone] (10 µM) | 118% (inactive)
12 | CCOP(=S)(OCC)Oc1nc(Cl)c(Cl)cc1Cl [chlorpyrifos] (10 µM) | 112% (inactive)
13 | C[C@]12CC[C@@H]3c4ccc(O)cc4CC[C@H]3[C@@H]1C[C@@H](O)[C@@H]2O [estriol] (10 µM) | 108% (inactive)
14 | O=C[C@H](F)[C@@H](O)[C@@H](O)[C@H](O)CO [2-fluoro-2-deoxy-D-galactose] (10 µM) | 116% (inactive)
15 | CCN(CCNC(=O)Nc1ccccc1Br)c1cccc(C)c1 (10 µM) | 112% (inactive)
16 | N#CCC(=O)NN [cyacetacide] (10 µM) | 102% (inactive)
17 | NC(=O)c1nc(Nc2ccccc2)sc1NC(=O)C1CCCCC1 (0.833333 µM) | 100% (inactive)
18 | CN(C)CC(=O)Nc1ccc2[nH]c(=O)c3ccccc3c2c1 (10 µM) | 92.5% (inactive)
19 | CC(C)(NS(=O)(=O)c1ccc(Oc2ccc(F)cc2)cc1)C(=O)NO (10 µM) | 99% (inactive)
20 | COc1cc(S(C)(=O)=O)ccc1Nc1nc2ccc(-c3ccc(NC(=O)[C@H](C)c4ccc(F)cc4)cc3)cn2n1 (10 µM) | 105% (inactive)
21 | CCC1(C2=NCCN2)Cc2ccccc2O1 (centres undefined) [efaroxan] (10 µM) | 95% (inactive)
22 | COc1cc(/C=C2\CCC/C(=C\c3ccc(O)c(OC)c3)C2=O)ccc1O [cyclovalone] (10 µM) | 93% (inactive)
23 | COC[C@@H](NC(C)=O)C(=O)NCc1ccccc1 [Lacosamide] (10 µM) | 103% (inactive)
24 | COC(=O)C1=C(C)NC(C)=C(C(=O)OC)C1c1ccccc1[N+](=O)[O-] [nifedipine] (10 µM) | 106% (inactive)
25 | Cc1cc2nc3c(=O)[nH]c(=O)nc-3n(C)c2cc1C=O (10 µM) | 100% (inactive)
26 | CO[C@H]1C[C@@H]2CC[C@@H](C)[C@@](O)(O2)C(=O)C(=O)N2CCCC[C@H]2C(=O)O[C@H]([C@H](C)C[C@@H]2CC[C@@H](O)[C@H](OC)C2)CC(=O)[C@H](C)/C=C(\C)[C@@H](O)[C@@H](OC)C(=O)[C@H](C)C[C@H](C)/C=C/C=C/C=C/1C [sirolimus] (10 µM) | 104% (inactive)
27 | CN(c1ccc(NC(=O)Nc2ccccc2)cc1)S(=O)(=O)c1cnn(-c2ccc(F)cc2)c1 (10 µM) | 83.5% (inactive)
28 | CNC(=O)c1c(I)c(NC(C)=O)c(I)c(C(=O)O)c1I [iothalamic-acid-d3] (10 µM) | 104% (inactive)
29 | CCCCCCOc1nsnc1C1=CCCN(C)C1 [xanomeline] (10 µM) | 71.5% (inactive)

Row | SMILES | SARS-CoV-2 infection rate
30 | CCOC(=O)C1=CCCC[C@H]1S(=O)(=O)Nc1ccc(F)cc1Cl [resatorvid] (10 µM) | 99.5% (inactive)
31 | CCC[C@@H](NC(=O)N1C(=O)C(CC)(CC)[C@@H]1Oc1ccc(C(=O)N2CCN(C)CC2)cc1)c1ccc2c(c1)OCO2 (10 µM) | 109% (inactive)
32 | CCOc1cc(C(=O)N2CCC(N3CCN(C)CC3)CC2)ccc1Nc1ncc2c(n1)N(C1CCCC1)c1ccccc1C(=O)N2C (10 µM) | 122% (inactive)
33 | CCN1C[C@]2(OC(=O)c3ccccc3NC(C)=O)CC[C@H](OC)[C@@]34[C@@H]2C[C@@H]([C@@H]13)[C@@]1(O)C[C@H](OC)[C@H]2C[C@@H]4[C@]1(O)[C@H]2OC [lappaconite] (10 µM) | 118% (inactive)
34 | CC(C)[C@H](CO)Nc1nc(Nc2cccc(Cl)c2)c2ncn(C(C)C)c2n1 [purvalanol-A] (0.833333 µM) | 109% (inactive)
35 | COc1ccc(Nc2ncnc3ccc(OC)cc23)cc1 (10 µM) | 122% (inactive)
36 | O=[N+]([O-])c1cc(O)c(O)c([N+](=O)[O-])c1 (10 µM) | 101% (inactive)
37 | CC/C(=C(\c1ccccc1)c1ccc(OCCN(C)C)cc1)c1ccccc1 [tamoxifen] (0.833333 µM) | 95.5% (inactive)
38 | CC(C)CCC[C@@H](C)[C@H]1CC[C@H]2[C@@H]3CC=C4C[C@@H](O)CC[C@]4(C)[C@H]3CC[C@]12C [cholesterol] (10 µM) | 98% (inactive)
39 | CCCCC1=NC2(CCCC2)C(=O)N1Cc1ccc(-c2ccccc2-c2nnn[nH]2)cc1 [irbesartan] (10 µM) | 96.5% (inactive)
40 | C[N+](C)(C)CCOC(=O)CCC(=O)OCC[N+](C)(C)C [succinylcholine-chloride] (10 µM) | 110% (inactive)
41 | O=C1CC[C@@]2(O)[C@H]3Cc4ccc(O)c5c4[C@@]2(CCN3CC2CC2)[C@H]1O5 (10 µM) | 106% (inactive)
42 | CC(C)(C(=O)O)c1ccc(C(O)CCCN2CCC(C(O)(c3ccccc3)c3ccccc3)CC2)cc1 (centres undefined) [fexofenadine] (10 µM) | 122% (inactive)
43 | Cc1ccc(-n2sc(=O)n(Cc3ccc(F)cc3)c2=O)cc1 (10 µM) | 96% (inactive)
44 | O=C(O)c1ccc(CN2CCC(CN[C@@H]3C[C@H]3c3ccccc3)CC2)cc1 (10 µM) | 98% (inactive)
45 | Cc1onc(-c2ccccc2Cl)c1C(=O)N[C@@H]1C(=O)N2[C@@H]1SC(C)(C)[C@@H]2C(=O)O [cloxacillin] (10 µM) | 99.5% (inactive)
46 | CC[C@H]1[C@@H](O)[C@@H]2[C@H](CC[C@]3(C)[C@@H]([C@H](C)CCC(=O)O)CC[C@@H]23)[C@@]2(C)CC[C@@H](O)C[C@@H]12 [obeticholic-acid] (10 µM) | 101% (inactive)
47 | O=C1NCCNC1c1cccs1 (centres undefined) [tenilsetam] (10 µM) | 106% (inactive)
48 | C=C1C(=O)[C@]23[C@H](O)[C@H]1CC[C@H]2[C@@]12CO[C@]3(O)[C@@H](O)[C@@H]1C(C)(C)CC[C@@H]2O [Oridonin (Isodonol)] (0.833333 µM) | 97% (inactive)
49 | NCCCNCCSP(=O)(O)O [amifostine] (10 µM) | 100% (inactive)
